The supplement of paper PMC11219838
Unmarked numbers belong to inactive results.

Tested on: Caenorhabditis elegans L1 (N2)
Experiment: survival and reproduction score of C. elegans L1 (0: 0-10 living worms, 1: 11-20, 2: 21-50, 3: >50, 4: overgrown) (score 0-4); higher = more worms, less nematicidal, active = 1 or less; extreme values may be limits of the assay
Details: 60 µM; 6 days; temperature: 20 °C
Outline: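 Compound was pinned to a final 60 µM (0.6% v/v DMSO) into 96-well wells, each holding about 20 synchronized C. elegans N2 L1s and E. coli HB101 in liquid NGM. After 6 days of shaking at 200 rpm and 20 °C in sealed plates, the worms in each well were examined. The ordinal readout of survival and reproduction, based on living worms per well, was assessed under a dissection microscope. On this scale 0 meant 0–10 worms and 4 meant overgrown, starved wells, and two biological replicates were averaged.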

Structure (SMILES)	survival and reproduction score
N#Cc1ccc(CSc2nnc(-c3ccco3)o2)cc1	1.5
CC(Sc1nnc(-c2ccc(C(C)(C)C)cc2)o1)C(=O)Nc1nccs1 (centres undefined)	4
O=C(Nc1ccccc1-c1nc(-c2ccncc2)no1)c1ccc(Cl)cc1	4
O=C(Nc1ccccc1-c1nc(-c2cccnc2)no1)c1ccccc1Cl	4
Cc1cccc(-c2noc(-c3cc(Cl)ccc3Cl)n2)c1	2
O=C(CSc1nnc(-c2ccc(Br)cc2)o1)Nc1ccc2ccccc2c1	4
Cc1nnc(CSc2nnc(-c3ccc(Cl)cc3)o2)o1	4
Brc1ccc(-c2noc(-c3cccs3)n2)cc1	0 (active)
CCCCCOC(=O)CSc1nnc(-c2ccc(Cl)cc2Cl)o1	4
COc1ccc(Cl)cc1NC(=O)CSc1nnc(-c2ccco2)o1	4
CCOc1nc(-c2ccc(C)cc2)ccc1-c1noc(-c2ccco2)n1	4
COc1ccc(OC(C)c2nc(-c3cccnc3)no2)cc1 (centres undefined)	4
Fc1cccc(Cl)c1CSc1nnc(-c2ccccc2Cl)o1	4
COc1ccc(-c2noc(-c3cc(C)ccc3C)n2)cc1	4
Fc1cccc(-c2nc(-c3cccnc3)no2)c1	0 (active)
COc1ccc(NC(=O)c2ccccc2-c2nc(-c3ccccc3C)no2)cc1	4
CCOc1cc(-c2nc(-c3cccnc3)no2)cc(OCC)c1OCC	4
Cc1cc(OCc2nc(-c3cccnc3)no2)ccc1Cl	4
CCSc1nnc(-c2ccc(Cl)cc2)o1	0 (active)
